The values that follow come from PubChem BioAssay (NCI).

Holding throughout (test): NCI-60 one-dose screen, 48 h (100 = growth as untreated, 0 = no growth, -100 = all killed)
Common to all, as to settings: 10 µM unless noted

Assay [1] deals with DU-145 prostate.
The subject of assay [2] is K-562 leukemia.
In assay [3] the test system is MALME-3M melanoma.
Assay [4] has as its system MDA-MB-231 breast.
The subject of assay [5] is RXF 393 renal.
Assay [6] relates to SF-268 CNS.
Assay [7] relates to SF-295 CNS.
For assay [8], the system named is SF-539 CNS.
The subject of assay [9] is UACC-257 melanoma.
For assay [10], the system named is M14 melanoma.

This is part of a sample that, as a whole, favours compounds with a hit. Of some 83,000 tested, about 20% had one in any assay.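 The endpoint reported here, percent growth, reads 100 for growth as untreated, 0 for no net growth and -100 for all cells dead.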 Unmarked numbers belong to inactive results. Activity calls are given as the source filed them. The calls were made as follows: active = growth percent below 10; inactive = the rest.

In the case of `CN1CCN(c2ccc(/C=N/n3cnc4oc(-c5ccccc5)cc4c3=N)cc2)CC1`, the growth is 100% in [1]; 6.36% (active) in assay [2]; 113% in assay [3]; 65.3% in assay [4]; -5.53% (active) in assay [5]; 92.5% in assay [6]. Moreover, the growth was 99.6% in assay [7], 84.9% in [8] and 96.7% in assay [9].
For the compound `COc1ccccc1N1CCN(C2=CC(=O)C(C)=C(C)C2=O)CC1`, the growth in [1] is 105%; in [2] it was 96.9%; in [3], 104%; in assay [4], 102%; in [5] it was 97.7%; in assay [6] it was 101%. The growth was 103% in [7], 100% in assay [8] and 96.4% in assay [9].
Turning to `COc1ccc(S(=O)(=O)NCCCNc2nccc(-c3[nH]c(-c4ccccc4)nc3-c3ccc(Cl)c(O)c3)n2)cc1`, the growth is 89.3% in assay [1]; 55.2% in assay [2]; -7% (active) in assay [3]; 61.4% in assay [4]; 140% in assay [5]; 92% in assay [6]. Further, the growth was 96.4% in assay [7], 101% in assay [8] and 23.6% in assay [9].
For `N#Cc1c(Nc2ccccc2)nn2c(-c3ccc([N+](=O)[O-])cc3)ccnc12`, the growth in assay [1] was 109%; in assay [2], 112%; in assay [3], 104%; in assay [4], 102%; in [5] it was 90.3%; in [6], 100%. The growth was 104% in assay [7], 100% in assay [8], 95.3% in assay [9] and 106% in assay [10].
As for `COc1cc(OC)c(/C=C/S(=O)(=O)Cc2ccc(OC)c(NC(=O)CCC(=O)NO)c2)c(OC)c1`, the growth was 14.4% in assay [1]; 12.6% in assay [2]; 64.1% in [3]; 26% in assay [4]; 6.03% (active) in assay [5]; 30.4% in [6]. Further, the growth is 8.21% (active) in assay [7], -4.79% (active) in assay [8] and 59.5% in assay [9].
Regarding `CN(C)C(=O)c1cc(-c2ccc3ncnc(NCc4ccccc4)c3c2)cnc1N`, the growth in [1] was 55.6%; in assay [2], 95.9%; in [3], 101%; in [4], 70%; in [5] it was -4.14% (active); in assay [6] it was 65.7%. The growth was 91.7% in assay [7], 90.4% in [8], 94.4% in [9] and 109% in [10].
As for `C/C(=N\O)[C@H]1C[C@]23CC[C@]4(C)[C@H](CC[C@@H]5[C@@]6(C)CC/C(=N/O)C(C)(C)[C@@H]6CC[C@]54C)[C@H]2[C@H](C)C1(C)OC3`, the growth in assay [1] was 94.4%; in assay [2], 101%; in [3], 106%; in assay [4] it was 99%; in assay [5], 58.1%; in assay [6] it was 89.4%. The growth in assay [7] is 101%; in assay [8] it was 103%; in [9] it was 110%; in assay [10], 105%.
Turning to `O=S(=O)(Nc1cccc2ccccc12)c1ccc(-c2cnc(C3CC3)o2)cc1`, the growth is 15.3% in assay [1]; 8.55% (active) in assay [2]; 61.4% in assay [3]; 27.6% in assay [4]; 7.94% (active) in assay [5]; 55.5% in assay [6]. Moreover, the growth in [7] was 0.665% (active); in assay [8] it was 7.47% (active); in assay [9], 69%; in [10], 14.5%.
As to `CC(=O)N1N=C(c2cccc(-n3cccc3)c2)CC1c1cccc(F)c1` (stereo not given), the growth is 114% in [1]; 99.9% in assay [2]; 88.3% in [3]; 94.8% in [4]; 86.1% in assay [5]; 113% in assay [6]. Further, the growth is 107% in assay [7], 101% in assay [8], 104% in assay [9] and 97.6% in assay [10].
On to `CC1(C)CC[C@]2(C(=O)O)CC[C@]3(C)C(=CC[C@@H]4[C@@]5(C)CC/C(=N\OCCC#N)C(C)(C)[C@@H]5CC[C@]43C)[C@@H]2C1`, for which the growth was 91.8% in assay [1]; 109% in assay [2]; 117% in [3]; 93% in [4]; 66.6% in [5]; 84.6% in assay [6]. Besides, the growth is 102% in [7], 99.2% in assay [8], 108% in assay [9] and 98.2% in [10].
Take `O=S(=O)(NC1c2ccccc2C[C@H]1O)c1ccc(Cl)cc1Cl` (stereo not given in full): the growth in assay [1] was 114%; in assay [2], 95.2%; in [3] it was 93.6%; in assay [4], 99.5%; in assay [5], 107%; in assay [6] it was 96.7%. For the same compound, the growth in assay [7] was 108%; in assay [8], 101%; in assay [9] it was 102%; in [10] it was 92.3%.
Consider `Cn1ccnc1C(=O)/C=C/C=C/c1ccc(C(=O)Nc2ccc(F)cc2)cc1`, for which the growth in [1] is 18.8%; in assay [2], 12.6%; in assay [3] it was 19.9%; in assay [4], 12.3%; in assay [5], -25.1% (active); in [6], 22%. In addition, the growth in assay [7] was 59%; in assay [8] it was -25.4% (active); in [9] it was 46.8%.
For `CC(C)(C)n1nnnc1C(Nc1cccc2c1OCO2)c1cc2cccc3ccc4cccc1c4c32` (stereo not given), the growth is 97.5% in [1]; 75% in [2]; 93.2% in [3]; 80.5% in assay [4]; 40.6% in assay [5]; 78.7% in assay [6]. Besides, the growth in [7] is 81.9%; in assay [8], 93%; in assay [9] it was 100%; in assay [10] it was 97.8%.
For `COc1ccc(-n2c(SCc3nnc(NC(=O)c4ccc(Br)cc4)s3)nc3cc(OC)c(OC)cc3c2=O)cc1`, the growth in [1] is 89.4%; in assay [2] it was 100%; in assay [3] it was 92.2%; in assay [4], 87.9%; in assay [5], 104%; in [6], 86.4%. The growth in assay [7] was 93.2%; in assay [8], 92.9%; in [9], 101%; in [10] it was 92.5%.
